PubChem BioAssay (NCATS)
Records with an inconclusive call do not appear. Calls of active or inactive are those of the source. Calls come from the whole dose curve; as a rule, active = well fitted curve in the direction sought with a large enough effect; inconclusive = small, poorly fitted or top-dose-only effect, or another doubt; inactive = no such curve, though single readings can be large; an effect the other way counts as inactive or inconclusive.

Tests used:
[1] = target: Protein phosphatase 1D (Homo sapiens) (UniProt O15297); experiment: RapidFire Mass Spectrometry qHTS Assay for Modulators of WT P53-Induced Phosphatase 1 (WIP1) (AID 1347424);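 note: amount of dephosphorylated VEPPL-S-QETFS peptide product formed by WIP1; series mostly up to about 63 µM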
Outline: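 10 nM WIP1 + cpd, 1 h RT; + 2 uM VEPPL-pS-QETFS, 5 min RT; stop 0.5% formic acid; labelled product standard 1 uM; RapidFire MS. Buffer 50 mM Tris pH 7.5, 30 mM MgCl2, 1 mM TCEP.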

[2] = target: Protein phosphatase 1D (Homo sapiens) (UniProt O15297); experiment: Rhodamine-PBP qHTS Assay for Modulators of WT P53-Induced Phosphatase 1 (WIP1) (AID 1347425)
Outline: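 5 nM WIP1 + 10 uM Rh-PBP, 50 mM Tris pH 7.5, 30 mM MgCl2, 1 mM TCEP, 0.1 mM EGTA, BSA; cpds pinned, 1 hr RT; + 10 uM phosphopeptide; fluorescence 1-min reads x 11 min; delta = f1 - f0.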

[3] = Primary qHTS for inhibitors of La Crosse Virus (LACV) - induced cell death in SH-SY5Y cells (AID 1508616);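 note: top concentration of the series differs between compounds; higher means more rescue of cells from virus-induced death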
Outline: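 Protection against LACV-induced cell death is scored in SH-SY5Y cells exposed to compounds and virus (0.01 MOI) for 6 days. Data normalized to virus-infected DMSO wells and virus-free DMSO wells.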

[4] = target: Calcium and integrin-binding protein 1 (Homo sapiens) (UniProt Q99828); experiment: Primary qHTS for Identification of Calcium Integrin Binding Protein 1 (CIB1) Competitor (AID 1508620);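 note: GST tagged CIB1 binding a fluorescein labelled alphaIIb integrin peptide tracer; top concentration of the series differs between compounds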
Outline: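 CIB1-GST (1 uM final) and compound incubated 15 min at room temperature before adding FITC-alphaIIb peptide tracer (100 nM final). Competition for binding read by fluorescence polarization (ex 480, em 540) after another 15 min at room temperature.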

[5] = Primary qHTS for small molecule stabilizers of the endoplasmic reticulum resident proteome: Secreted ER Calcium Modulated Protein (SERCaMP) assay (AID 1508630)
Outline: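 GLuc-SERCaMP-expressing SH-SY5Y cells, pretreated 16 h with compound, are challenged with thapsigargin to empty ER calcium stores; after 4 h, coelenterazine is added directly to the medium and luminescence is imaged.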

Measured: outcome

Chain of Calcium and integrin-binding protein 1 (Homo sapiens) (Q99828 whole entry, looked up): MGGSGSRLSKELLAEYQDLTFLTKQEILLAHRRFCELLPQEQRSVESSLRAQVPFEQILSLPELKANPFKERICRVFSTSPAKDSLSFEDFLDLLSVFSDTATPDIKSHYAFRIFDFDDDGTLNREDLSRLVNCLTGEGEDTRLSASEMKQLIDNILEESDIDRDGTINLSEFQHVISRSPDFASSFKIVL
Chain of Protein phosphatase 1D (Homo sapiens) (O15297 whole entry, looked up): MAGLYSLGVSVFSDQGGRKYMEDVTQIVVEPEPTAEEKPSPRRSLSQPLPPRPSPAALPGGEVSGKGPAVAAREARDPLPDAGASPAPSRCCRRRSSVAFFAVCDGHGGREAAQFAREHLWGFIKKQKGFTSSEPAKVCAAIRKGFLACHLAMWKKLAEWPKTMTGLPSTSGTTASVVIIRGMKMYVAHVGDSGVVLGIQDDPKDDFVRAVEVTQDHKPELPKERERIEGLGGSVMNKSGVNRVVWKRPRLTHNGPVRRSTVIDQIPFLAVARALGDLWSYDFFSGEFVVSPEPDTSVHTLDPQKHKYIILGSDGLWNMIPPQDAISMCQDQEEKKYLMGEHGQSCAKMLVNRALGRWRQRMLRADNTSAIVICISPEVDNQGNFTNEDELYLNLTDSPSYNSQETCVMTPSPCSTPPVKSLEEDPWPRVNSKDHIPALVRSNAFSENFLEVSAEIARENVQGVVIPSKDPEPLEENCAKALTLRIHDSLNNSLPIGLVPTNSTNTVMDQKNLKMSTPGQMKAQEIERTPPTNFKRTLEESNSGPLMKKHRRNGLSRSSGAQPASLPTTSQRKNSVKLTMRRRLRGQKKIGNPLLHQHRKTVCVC

Cc1ccc(S(=O)(=O)NC(=O)NC2CCCCCCC2)cc1
inactive: all assays above

CCN(CC)CCOC(=O)C(c1ccccc1)c1ccccc1
inactive: all assays above

C=CCN1C[C@H](C(=O)N(CCCN(C)C)C(=O)NCC)C[C@@H]2c3cccc4[nH]cc(c34)C[C@H]21
inactive: all assays above

CCN(CC)CCc1nc(-c2ccccc2)no1
inactive: all assays above

CC1CCN(CCCC(=O)c2ccc(F)cc2)CC1
inactive: all assays above

Cc1ccsc1/C=C/C1=NCCCN1C
inactive: all assays above

CN1CCCN=C1COC(=O)C(O)(c1ccccc1)C1CCCCC1 (stereo not given)
inactive: all assays above

CC(CSC(=O)c1ccccc1)C(=O)N1C[C@@H](Sc2ccccc2)C[C@H]1C(=O)O (stereo not given in full)
inactive: all assays above

CC(C)CCCC(C)CCCC(C)CCCCC(C)CCCC(C)CCCC(C)C (stereo not given)
inactive: all assays above

CC(=O)Nc1cccc(O)c1
inactive: all assays above

O=c1[nH]c2cc(C(F)(F)F)c(N3CCOCC3)cc2n(CP(=O)(O)O)c1=O
inactive: all assays above

C[N+](C)(C)CC(O)CC(=O)[O-] (stereo not given)
inactive: all assays above

OC[C@@H](O)[C@@H](O)[C@H](O)[C@H](O)CO
inactive: all assays above

CC(C)C[C@@H](N)C(=O)O
inactive: all assays above

O=C(NCCCN1CCOCC1)c1ccc(Cl)cc1
inactive: all assays above

C[C@@H]1CCC[C@H](C)N1
inactive: all assays above

O=C(O)CCCc1ccccc1
inactive: all assays above

CN/C(=C\[N+](=O)[O-])NCCSCc1csc(CN(C)C)n1
inactive: all assays above

Cc1[nH]c(C)c(Cl)c(=O)c1Cl
inactive: all assays above

CCOc1ccc(C(=O)OCCN(CC)CC)cc1
inactive: all assays above

CC1CCc2cc(F)cc3c(=O)c(C(=O)O)cn1c23 (stereo not given)
inactive: all assays above

CC(=O)NCc1c(I)c(NC(C)=O)c(I)c(C(=O)O)c1I
inactive: all assays above

CC(=O)OCC(=O)[C@@]1(O)CC[C@H]2[C@@H]3CCC4=CC(=O)C=C[C@]4(C)[C@@]3(F)[C@@H](O)C[C@@]21C
inactive: all assays above

O=C(O)CNC(=O)c1ccccc1I
inactive: all assays above

CC[C@H](C)[C@H](N)C(=O)O
inactive: all assays above

Cc1cc(NC(=O)C2=C(O)c3ccccc3S(=O)(=O)N2C)no1
inactive: all assays above

CC1(c2ccccc2)OC(C(=O)O)=CC1=O (stereo not given)
inactive: all assays above

COC(=O)c1ccccc1C(=O)c1ccc(OCCN2CCCCC2)cc1
inactive: all assays above

COCC(=O)Nc1c(I)c(C(=O)NCC(O)CO)c(I)c(C(=O)N(C)CC(O)CO)c1I (stereo not given)
inactive: all assays above

CC(C)=CCC[C@@](C)(O)[C@H]1CC=C(C)CC1
inactive: all assays above

CC(=O)OC[C@H]1O[C@@](COC(C)=O)(O[C@H]2O[C@H](COC(C)=O)[C@@H](OC(C)=O)[C@H](OC(C)=O)[C@H]2OC(C)=O)[C@@H](OC(C)=O)[C@@H]1OC(C)=O
inactive: all assays above

CC(=O)NS(=O)(=O)c1ccc(N)cc1
inactive: all assays above

O=C(Cn1ccnc1[N+](=O)[O-])NCc1ccccc1
inactive: all assays above

CCCNC(C)C(=O)Nc1c(C)csc1C(=O)OC (stereo not given)
inactive: all assays above

Cc1c(C(=O)NCCO)[n+](=O)c2ccccc2n1[O-]
inactive: all assays above

COc1ccccc1Oc1c(NS(=O)(=O)c2ccc(C(C)(C)C)cc2)nc(-c2ncccn2)nc1OCCO
inactive: all assays above

CCS(=O)(=O)CCn1c([N+](=O)[O-])cnc1C
inactive: all assays above

CC(=O)N(CC(O)CN(C(C)=O)c1c(I)c(C(=O)NCC(O)CO)c(I)c(C(=O)NCC(O)CO)c1I)c1c(I)c(C(=O)NCC(O)CO)c(I)c(C(=O)NCC(O)CO)c1I (stereo not given)
inactive: all assays above

C[C@H]1COc2c(C3(N)CC3)c(F)cc3c(=O)c(C(=O)O)cn1c23
inactive: all assays above

CCCCCCCCCCC(CO)CCCCCCCC (stereo not given)
inactive: [1] | [2] | [4]

Cn1c([N+](=O)[O-])cnc1COC(N)=O
inactive: all assays above

NC(=O)NS(=O)(=O)c1ccc(N)cc1
inactive: [1] | [2] | [4]

C=CCOc1ccccc1OCC(O)CNC(C)C (stereo not given)
not listed: [4]
inactive: all other assays above
